# About 960 (1.5%) of roughly 66,000 compounds showed an effect of 50% or more. For the sample, strong results were picked, then their nearest neighbours and some compounds at random.
# Tested on: Trypanosoma brucei
# Assay: Trypanosoma brucei 72 hour study
# Type: functional, organism-based
# Design: scale not given: in the data most compounds retested in dose-response had high values
smiles,measurement,setting,value
Cc1ccc(CN2CCC3(CC2)CC(CC(=O)NC(C)C)CO3)s1.O=C(O)C(F)(F)F (stereo not given),Percent Effect,"30.3 µM, […]",-52.98%
Cl.OC1CCN(c2cncc(CCC3CCCN3)n2)CC1 (stereo not given),Percent Effect,"30.3 µM, […]",-6.285%
COCCOc1ccccc1CNCC1COC2(CCCC2)O1 (stereo not given),Percent Effect,"30 µM, 30.03 µM",102%
Fc1ccccc1C1NCCc2cc3c(cc21)OCCO3 (stereo not given),Percent Effect,"30.3 µM, […]",18.61%
Cc1ccsc1C(=O)NCc1ccnc(C2CCCOC2)n1 (stereo not given),Percent Effect,"30.3 µM, […]",54.51%
CO[C@H]1C[C@@H]2CN(C(=O)Cc3ccc(C)s3)C[C@@H]2C1,Percent Effect,"30.3 µM, […]",15.04%
Cc1cc2occ(CC(=O)N3CCC4(CCCN(C)C4=O)C3)c2cc1Cl (stereo not given),Percent Effect,"30.3 µM, […]",2.516%
Cc1cc(N2CCc3cncnc3C2)n2nc(C(F)(F)F)nc2n1,Percent Effect,"30 µM, 30.03 µM",-22.1%
CCN(CC)c1ccc(CNC(=O)N2CCC(C#N)CC2)cc1,Percent Effect,"30 µM, 30.03 µM",36.77%
CCN1CCCC(O)(c2nc(C)c(CCOc3ccccc3Cl)s2)CC1 (stereo not given),Percent Effect,"30.3 µM, […]",33.23%
O=C(O)C(F)(F)F.O=C(c1ccc[nH]1)N1CCn2cc(CN3CCCC3)nc2C1,Percent Effect,"30 µM, 30.03 µM",-5.056%
Cc1noc(C)c1CN1CCN(Cc2ccncc2)c2ncccc2C1.O=C(O)C(F)(F)F.O=C(O)C(F)(F)F.O=C(O)C(F)(F)F,Percent Effect,"30 µM, 30.03 µM",43.91%
CC(=O)N1CCC(N2CCC(c3nc(C)cc(C)n3)C2)CC1.O=CO (stereo not given),Percent Effect,"30.3 µM, […]",-13.11%
O=C(NCc1ccnc(C2CCCOC2)n1)c1cccs1 (stereo not given),Percent Effect,"30.3 µM, […]",-2.313%
O=C(NCC1CCCO1)N1CCN(Cc2ccc3c(c2)CCO3)CC1 (stereo not given),Percent Effect,"30.3 µM, […]",17.02%
O=C(O)C(F)(F)F.c1cncc(N2CCC3(CCCN(c4ccncc4)C3)CC2)c1,Percent Effect,"30.3 µM, […]",-3.759%
CN1CC2(CCN(Cc3cccnc3)CC2)c2cc(F)ccc21,Percent Effect,"30.3 µM, […]",-24.44%
CSc1ccc(-c2nc(CN3CCC(C(N)=O)CC3)c(C)o2)cc1,Percent Effect,"30 µM, 30.03 µM",22.66%
CCNc1ccnc(N2Cc3cnc(CC(C)C)nc3C2)n1,Percent Effect,"30 µM, 30.03 µM",7.855%
Cc1ccccc1-c1cc(NC(=O)NC2CC2)n(CCO)n1,Percent Effect,"30.3 µM, […]",80.61%
COc1ccc(F)cc1-c1ccccc1CC1CNCCNC1=O.Cl (stereo not given),Percent Effect,"30.3 µM, […]",-18.15%
Cn1ccnc1C(=O)N[C@@H]1CN(CC2CCOCC2)[C@@H]2CCCO[C@@H]21.O=C(O)C(F)(F)F,Percent Effect,"30.3 µM, […]",-79.05%
Cc1ccccc1SC1CCN(C(=O)[C@H]2[C@@H]3CNC[C@@H]32)CC1,Percent Effect,"30.3 µM, […]",52.77%
Cc1nc(CN2CCCC(CCc3ccccc3C(F)(F)F)C2)no1 (stereo not given),Percent Effect,"30.3 µM, […]",87.44%
COc1ccccc1CC1CCCN(CCN2CCOC2=O)C1 (stereo not given),Percent Effect,"30.3 µM, […]",99.68%
CN(c1ccc(CNC(=O)c2ccc(O)nc2)cc1)C1CCCCC1,Percent Effect,"30 µM, 30.03 µM",-19.08%
COc1cccc([C@@]2(O)CC[C@@H]3CN(C(=O)c4ccn(C)n4)C[C@@H]32)c1,Percent Effect,"30.3 µM, […]",1.75%
CN1CCN(c2ncnc3c2CCN(S(=O)(=O)C2CC2)CC3)CC1.O=C(O)C(F)(F)F,Percent Effect,"30.3 µM, […]",-13.78%
CCCN1CCC(NC(=O)Nc2ccc(OC)c(OC)c2)CC1,Percent Effect,"30.3 µM, […]",-0.7678%
CNC(=O)c1ccc(CN(C)C(=O)Nc2nnc(C(C)C)s2)cc1,Percent Effect,"30 µM, 30.03 µM",1.168%
COc1cccc(C(=O)N2CCc3nc(C4CCCN4)ncc3C2)c1.Cl (stereo not given),Percent Effect,"30.3 µM, […]",-17.69%
COC(=O)c1ccc2c(-c3ccnc(NCCO)n3)c[nH]c2c1,Percent Effect,"30.3 µM, […]",8.363%
Cc1cc(-n2cccn2)ccc1CN1CCOCC(CN(C)C)C1 (stereo not given),Percent Effect,"30.3 µM, […]",-10.31%
Cc1ccccc1-n1ncc(C(C)N)c1C (stereo not given),Percent Effect,"30.3 µM, […]",-16.93%
CNC(=O)C1CCN(Cc2nc(-c3ccc(SC)cc3)oc2C)C1 (stereo not given),Percent Effect,"30 µM, 30.03 µM",5.239%
Cl.Cl.O=C([C@@H]1CSCN1)N1CC2(CCNCC2)c2cc(Cl)ccc21,Percent Effect,"30.3 µM, […]",-15.46%
Oc1ccc(-c2c(-c3ccccc3)ncn2C[C@H]2CCCN2)cc1,Percent Effect,"30 µM, 30.03 µM",67.04%
Cc1cnn(C2CCCN(C(=O)Cc3c(C)nn(C)c3C)C2)c1 (stereo not given),Percent Effect,"30.3 µM, […]",-16.8%
Cc1nc(C2CCNCC2)cc(N(C)Cc2cc3cc(F)ccc3[nH]2)n1,Percent Effect,"30 µM, 30.03 µM",7.512%
CC1=C[C@@H](CN2CCN(C)CC2)[C@H](C(C)C)C[C@H]1Cc1nnc(C)o1,Percent Effect,"30 µM, 30.03 µM",28.22%
CCNC(=O)CCc1c(C)nc2cc(O)nn2c1C,Percent Effect,"30 µM, 30.03 µM",30.72%
Cc1ccc(-c2nnc(CN3CC(n4cc(C)cn4)C3)o2)cc1,Percent Effect,"30 µM, 30.03 µM",-4.601%
CC(C)CCN(CCC(C)C)Cc1nc2c(cnn2C)c(=O)[nH]1,Percent Effect,"30.3 µM, […]",99.67%
Cc1ccc(C)c(OCc2nnc(SCC3CCCN(C)C3)o2)c1 (stereo not given),Percent Effect,"30.3 µM, […]",77.52%
CCC(=O)N1Cc2nccn2CC(CN(C)Cc2cccnc2)C1.O=C(O)C(F)(F)F.O=C(O)C(F)(F)F (stereo not given),Percent Effect,"30 µM, 30.03 µM",3.591%
Cc1ccc(CN2CC3(CCN(C(=O)c4cscn4)C3)C2)o1.O=C(O)C(F)(F)F,Percent Effect,"30 µM, 30.03 µM",-9.237%
CN(C)[C@@H]1CN(Cc2ccccn2)C[C@H]1c1cn(C)c2ccccc12.Cl,Percent Effect,"30.3 µM, […]",22.59%
COc1cccc(-c2cc(NCCN(C)C)nc3[nH]ccc23)n1,Percent Effect,"30.3 µM, […]",96.05%
Cc1cc(-c2cnc(NCc3ccccn3)nc2C(C)C)on1,Percent Effect,"30.3 µM, […]",94.64%
CN(C)CCNC(=O)C1Cc2nc(-c3ccsc3)sc2N1CC1CC1.O=C(O)C(F)(F)F (stereo not given),Percent Effect,"30.3 µM, […]",5.041%
O=C(O)C(F)(F)F.O=C([C@@H]1CCO[C@@H]2CCN(CC3CCOCC3)C[C@H]21)N1CCCO1,Percent Effect,"30 µM, 30.03 µM",-11.19%
CO[C@@H]1CCN(C(=O)c2ccccn2)[C@H]1Cc1ccccc1.O=C(O)C(F)(F)F,Percent Effect,"30.3 µM, […]",3.29%
Cc1cc(COC(=O)[C@@H]2Cc3ccccc3CN2S(C)(=O)=O)no1,Percent Effect,"30 µM, 30.03 µM",77.9%
CCCN(Cc1cccnc1)C1CC(C)(C)NC(C)(C)C1.O=C(O)CC(O)(CC(=O)O)C(=O)O,Percent Effect,"30.3 µM, […]",3.437%
C1CC(N2Cc3nnn(CC4CC4)c3C(COCC3CC3)C2)C1.O=C(O)C(F)(F)F (stereo not given),Percent Effect,"30.3 µM, […]",-49.13%
COC(=O)C1CN(Cc2ccn(-c3ccc(F)cc3)n2)CCO1 (stereo not given),Percent Effect,"30 µM, 30.03 µM",-55.87%
Cc1ccc(CN(Cc2cccnc2)C2CC(C)(C)NC(C)(C)C2)s1.O=C(O)CC(O)(CC(=O)O)C(=O)O,Percent Effect,"30.3 µM, […]",78.89%
c1nc(N2CCc3[nH]cnc3C2)c2cc[nH]c2n1,Percent Effect,"30 µM, 30.03 µM",75.2%
COc1ccccc1CC1CCCN(CCC#N)C1 (stereo not given),Percent Effect,"30 µM, 30.03 µM",-5.815%
CCCNC(=O)c1cc2c(s1)CCN2C(=O)c1ccccc1,Percent Effect,"30.3 µM, […]",-5.969%
CCc1ccc(NC(=O)N2C[C@H]3C[C@H](C(=O)NC4CCC4)[C@@H](C2)O3)cc1,Percent Effect,"30.3 µM, […]",-16.27%
CC(=O)Nc1cc(CCC2CCN(C(=O)c3ccccn3)CC2)ccn1,Percent Effect,"30.3 µM, […]",-19.84%
Cn1nccc1C(=O)N1CC[C@]2(C[C@H](OCc3ccccn3)CO2)C1.O=C(O)C(F)(F)F,Percent Effect,"30.3 µM, […]",-48.61%
Cn1nc(C(=O)NCc2cccs2)c2c1CCS(=O)(=O)C2,Percent Effect,"30.3 µM, […]",-10.45%
O=C(O)C(F)(F)F.O=C(c1cnoc1)N1CCC[C@]2(C[C@@H](Oc3ccccn3)CO2)C1,Percent Effect,"30 µM, 30.03 µM",-14.73%
NCC1CN(C(=O)Cn2ncc(N3CCCCC3)cc2=O)CCO1 (stereo not given),Percent Effect,"30.3 µM, […]",7.872%
COc1ccc(CN2CCC3(CC2)CCN(CC(C)C)C3=O)cc1.O=C(O)C(F)(F)F,Percent Effect,"30.3 µM, […]",0.8917%
Cc1c(C)n(-c2ccccn2)c2nc3c(c(N)c12)CCCCC3,Percent Effect,"30 µM, 30.03 µM",-26.49%
CCS(=O)(=O)N1CCCC(Cc2cnccn2)C1 (stereo not given),Percent Effect,"30.3 µM, […]",-26.51%
CC(C)N(C)Cc1cnc2n1CCN(Cc1cccc(F)c1)C2.O=C(O)C(F)(F)F.O=C(O)C(F)(F)F,Percent Effect,"30.3 µM, […]",-6.591%
CCCNC(=O)c1cc2c(c3ccccc3n2C)n1C(=O)N(C)C,Percent Effect,"30.3 µM, […]",27.2%
CN(C)[C@@H]1CCN(C(=O)NC2CCCC2)[C@H]1Cc1cnn(C)c1.O=C(O)C(F)(F)F,Percent Effect,"30 µM, 30.03 µM",-1.718%
CC(C)CC(=O)N1CC(=O)c2sc(Nc3ccc(C#N)cc3)nc2C1,Percent Effect,"30.3 µM, […]",-13.31%
CC(C)c1ccc(C(CN)N2CCc3sccc3C2)cc1 (stereo not given),Percent Effect,"30.3 µM, […]",99.87%
CC(C)N(C)Cc1cnc2n1CCN(CCc1ccccc1)C2.O=C(O)C(F)(F)F.O=C(O)C(F)(F)F,Percent Effect,"30 µM, 30.03 µM",55.49%
Cc1nc(-c2ccc(F)cc2)cc(C2CCNCC2)n1,Percent Effect,"30.3 µM, […]",-5.19%
O=C1NCC2(CCCN(CCc3ccccc3)C2)Oc2ccccc21 (stereo not given),Percent Effect,"30.3 µM, […]",-38.35%
Cc1c(C)n(-c2ccccn2)c2nc3c(c(N)c12)CCCC3,Percent Effect,"30 µM, 30.03 µM",65.81%
CC(C)CCN(C)Cc1nc2c(cnn2C)c(=O)[nH]1,Percent Effect,"30.3 µM, […]",0.4486%
CN(C)Cc1cn2c(n1)CN(C(=O)Cc1ccsc1)CC2.O=C(O)C(F)(F)F,Percent Effect,"30 µM, 30.03 µM",-42.4%
Cc1cnn(C2CN(Cc3nnc(C4CC4)o3)C2)c1,Percent Effect,"30.3 µM, […]",93.44%
O=C(NCc1ccco1)[C@@H]1CCO[C@@H]2CCN(CC3CC3)C[C@@H]21.O=C(O)C(F)(F)F,Percent Effect,"30 µM, 30.03 µM",-21.92%
Cc1nc(CNC2CCN(Cc3ccccc3)C2)sc1C (stereo not given),Percent Effect,"30.3 µM, […]",100.1%
Cc1nc(CN2CCCC(NCc3cccc4ccccc34)C2)no1 (stereo not given),Percent Effect,"30.3 µM, […]",-31.57%
same,Percent Effect,"10 mM, 10 mM as filed; unlikely as a test dose",-42.23%
CCc1csc(CNC2CCN(Cc3ccccc3)C2)n1 (stereo not given),Percent Effect,"30.3 µM, […]",-9.701%
Cc1nc(CN2CCCC(NCc3nc4ccccc4s3)C2)no1 (stereo not given),Percent Effect,"30.3 µM, […]",74.19%
same,Percent Effect,"10 mM, 10 mM as filed; unlikely as a test dose",66.41%
Cc1nc(CN2CCCC(NCc3ccc(Cl)s3)C2)no1 (stereo not given),Percent Effect,"30.3 µM, […]",-4.21%
same,Percent Effect,"10 mM, 10 mM as filed; unlikely as a test dose",-21.78%
Cc1nc(CN2CCCC(NCc3ccsc3)C2)no1 (stereo not given),Percent Effect,"30 µM, 30.03 µM",-22.48%
Cc1nc(CN2CCCC(NCc3csc(C(C)(C)C)n3)C2)no1 (stereo not given),Percent Effect,"30.3 µM, […]",71.04%
same,Percent Effect,"10 mM, 10 mM as filed; unlikely as a test dose",-25.98%
Cc1nc(CN2CCCC(NCc3cnc(C(C)(C)C)s3)C2)no1 (stereo not given),Percent Effect,"30.3 µM, […]",-11.81%
Cc1nc(CCNC2CCN(Cc3ccccc3)C2)sc1C (stereo not given),Percent Effect,"30.3 µM, […]",-17.04%

# Reference: ChEMBL document CHEMBL3988442, “University of Dundee, Small-Polar-MMV Screening Library” (2021)
